High-throughput results (PubChem BioAssay)
MCF10A rereplic: DNA re-replication induction in MCF 10a cells | AID 624296 | Potency, µM (doses to about 46.1 µM), for the others: top-dose activity, positive = re-replication, most hits filed as activators | 350,000 tested, 2.9% active | MCF 10A DNA re-replication, Hoechst nuclear intensity, 48 h; also: potency is read from the fitted curve at half-maximal effect; % of control where 0% means no effect; nearly all actives have a fitted effect of over 50% in size
SW480 rereplic: induces DNA re-replication in SW480 colon adenocarcinoma cells. SW480 DNA re-replication, Hoechst DNA content imaging, 48 h. Potency, µM (series often up to 46.1 µM), for inactives: at the top dose re-replication activation, actives largely listed as activators. 340,000 tested, 1.8% active; also: potency is read from the fitted curve at half-maximal effect; % of control where 0% means no effect; nearly all actives have a fitted effect of over 55% in size
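Cells (250 per well) received 23 nL compound or DMSO by pin tool and were kept 48 hr at 37 C, 5% CO2. Nuclei were then stained with Hoechst for 40 min and scanned for DNA content.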
Chronic BCR inh: chronic active BCR signaling inhibition. AID 493014. Potency, µM (top dose mostly 46.1 µM), inactives show top-dose activity change, negative = inhibition, usual class: inhibitors. ABC-DLBCL IkBa-CBG/CBR reporter, luminescence ratio, 4 h. 340,000 tested, 0.05% active; active = well fitted inhibition curve with a large enough effect in the signal ratio, with a control signal flat, not every such curve was filed as active; inconclusive = small, poorly fitted or top-dose-only effect, or effect the other way, or a change in a side signal; the % refers to the signal ratio;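 also: potency is read from the fitted curve at half-maximal effect; plate controls were basal doxycycline-induced cells for no effect and cells given 10 µM MG132 for full effect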
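TMD8 ABC-DLBCL cells carrying doxycycline-inducible green luciferase fused to IkappaBalpha plus unfused red luciferase were exposed to compounds (up to 46 uM) for 4 hrs at 37C. Activity came from the overlap-corrected green/red luminescence ratio.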
DT40 TDP1 CPT: growth inhibition of DT40 Tdp1-/-;hTDP1 cells with camptothecin (screen for TDP1 inhibitors). chicken DT40 Tdp1-/-;hTDP1 cells + 20 nM CPT, ATP luminescence, 48 h. Potency, µM (series often up to 46.2 µM), for the others: top-dose activity change, negative = growth inhibition, actives largely listed as inhibitors. 420,000 tested, 12% active; also: potency is read from the fitted curve at half-maximal effect; % is scaled to controls: 0 for no effect and ±100 for the full control effect; nearly all actives have a fitted effect of over 55% in size
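Chicken DT40 Tdp1-/- cells complemented with human TDP1, 400 cells/well, exposed to compounds plus 20 nM camptothecin for at least 48 h at 37 C; viability read as ATP content by CellTiter-Glo luminescence.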
DT40 TDP1 no CPT: qHTS for Inhibitors of human tyrosyl-DNA phosphodiesterase 1 (TDP1): qHTS in cells in absence of CPT | DT40 Tdp1-/- hTDP1 cells, no CPT, ATP luminescence, 48 h | Potency, µM (doses to about 46.2 µM), for inactives: top-dose activity change, negative = growth inhibition, usual class: inhibitors | 420,000 tested, 15% active | AID 686978, 2013; also: potency is read from the fitted curve at half-maximal effect; % is scaled to controls: 0 for no effect and ±100 for the full control effect; nearly all actives have a fitted effect of over 55% in size
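DT40 Tdp1-/-;hTDP1 cells, no CPT (DMSO vehicle only), 400 cells/well; compounds pin-transferred; ≥48 hr, 37 °C; CellTiter-Glo 30 min RT dark, luminescence read.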
IL1B secr inh: blocks inflammasome-driven IL-1 beta release; THP-1 LPS/ATP IL-1B secretion, AlphaLISA, 16 h; active compounds read low; activity change, % at 57.5 µM; 360,000 tested, 4.7% active; AID 743279; in the data active = activity change below about -50%; inconclusive = mostly about -30% to -49%; also: % is scaled to controls: 0 for no effect and ±100 for the full control effect
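Secreted IL-1B measured by AlphaLISA bead assay after 16 h compound exposure of THP-1 cells; compounds (final up to 57.5 uM) added 1 h before LPS (250 ng/mL) and ATP (1.25 mM) stimulation; lower signal means less secretion.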
The depositor's hits bear a star; ? = inconclusive; . = no result given; [ ] = dose if it differs, or a comment. Shown are actives, neighbours in structure and some others; about 19% of the full set was active somewhere. Unless noted, calls follow the shape of the dose curve; as a rule, active = well fitted curve in the direction sought with a large enough effect; inconclusive = small, poorly fitted or top-dose-only effect, or another doubt; inactive = no such curve, though single readings can be large; an effect the other way counts as inactive or inconclusive.

SMILES	MCF10A rereplic	SW480 rereplic	Chronic BCR inh	DT40 TDP1 CPT	DT40 TDP1 no CPT	IL1B secr inh
CC(C)C(=O)Nc1nc2c(ncn2[C@H]2CC(O)[C@@H](CO)O2)c(=O)[nH]1 (some centres not stated)	.	.	.	11.2µM*	12.6µM*	.
O=C(NC1CCCCC1)c1c(O)nc2sccn2c1=O	8.1%	-553.9%	?	?	?	18.9
CC1(C)CC(=O)C=C(c2ccc(-c3ccc(OC(F)(F)F)cc3)cc2)C1=O	.	.	.	16.4µM*	10.3µM*	?
CCCCN(C(=O)CSc1nc2ccccc2s1)c1c(N)n(CCCC)c(=O)[nH]c1=O	7.9%	4.8%	?	-2.0%	?	6.8
Cc1cc(C)c(NC(=O)CNC(=O)COC(=O)CN2C(=O)NC3(CCCC3)C2=O)c(C)c1	1.0%	-90.7%	?	-1.9%	-11.7%	14.0
COc1ccc([C@H]2CC(=O)C=C(c3cccc(Br)c3)C2)cc1OC	5.5%	1.9%	1.9%	?	13µM*	-14.2
c1cc2c3c(cccc3c1)NN=N2	3.1%	1.2%	.	?	?	16.8
O=C(C[n+]1cccc(Br)c1)c1ccc(F)cc1	.	.	.	-3.6%	0.2%	.
COc1ccc2nc(/N=C\N(C)C)sc2c1	2.3%	6.1%	-7.7%	-13.2%	-1.7%	-6.4
CCCCCc1cc(=O)oc2c(C(CCN3CCCC(C)C3)c3cc(OC)c(OC)c(OC)c3)c(OC)cc(OC)c12 (configuration not stated)	18.5%	19.4%[9.22 µM]	?	?	29.1µM*	-59.9*
COc1cccc(C(=O)CN2C3=NCCCN3c3ccccc32)c1	-1.5%	-2.3%	-6.9%	20.6µM*	20.6µM*	-4.2
COc1ccc(-n2nc(C(=O)Nc3ccc(Cl)cn3)c3c4ccccc4n(C)c3c2=O)cc1Cl	.	.	.	9.7%	-1.4%	.
COc1ccccc1N1C(=O)c2ccc(C(=O)Nc3ccccc3O)cc2C1=O	-8.1%	-13.3%	?	1.5%	1.6%	30.6
Cc1ccc(S(=O)(=O)CCC(=O)OC(C)C(=O)N2CCc3ccccc32)cc1 (configuration not stated)	11.9%	-1.6%	?	-4.9%	-17.5%	8.0
O=C(NC12CC3CC(CC(C3)C1)C2)c1ccc([N+](=O)[O-])cc1	?	-2.9%	6.0%	?	-16.5%	?
CC(C)c1onc(C(=O)N2CCCCCC2)c1[N+](=O)[O-]	4.1%	-0.3%	5.1%	-0.1%	?	0.2
O=C(/C=C/c1cccs1)Nc1cccc(NC(=O)/C=C/c2cccs2)n1	18.4µM*	-0.7%	?	11.6µM*	8.2µM*	-4.2
CCC1=Nc2cc(C(=O)NCCCOC)ccc2Sc2ccccc21	?	1.3µM*	?	1.46µM*	1.16µM*	55.5
CN(C)c1ncc2nc(-c3ccc(Cl)cc3)c(=O)n(C)c2n1	.	.	.	2.2%	12.4%	.
CCc1ccccc1Oc1ccc(S(=O)(=O)N2CCN(C)CC2)cn1	6.1%	-1.2%	-5.8%	?	?	9.3
COc1cccc(Nc2nc(C(C)N)cs2)n1 (configuration not stated)	.	.	.	13µM*	?	-17.7
COc1ccc(CCNc2ncnc3c2c(-c2ccccc2)cn3-c2cccc(Cl)c2)cc1OC	.	.	?	7.31µM*	9.2µM*	.
O=C(Nc1cccc(C(F)(F)F)c1)c1cc2ncc(Br)cn2n1	-8.0%	-14.1%	23.8%	-27.6%	-2.4%	9.8
Cc1nc2cc(C(=O)N3c4ccccc4CC3C)ccc2s1 (configuration not stated)	-4.2%	?	?	?	16.4µM*	49.7
O=C1c2[nH]nc(-c3ccccc3O)c2C(c2cccc(O)c2)N1Cc1ccco1 (configuration not stated)	12.0%	-0.9%	?	?	?	-22.0
SMILES	MCF10A rereplic	SW480 rereplic	Chronic BCR inh	DT40 TDP1 CPT	DT40 TDP1 no CPT	IL1B secr inh
CCCOc1ccc(N)cc1N	?	?	0.8%	5.17µM*	4.11µM*	?
O=C(Nc1cccc(Cl)c1)c1cc(N=Nc2ccc([N+](=O)[O-])cc2Cl)ccc1O	3.0%	6.0%	?	5.17µM*	2.59µM*	23.3
COc1ccc(C(C)=O)c(OCC(=O)NCCC2=CCCCC2)c1	.	.	.	-75.3%	0.581µM*	0.6
CN(C(=O)CSc1nc2ccc(NC(=O)c3ccc(F)cc3)cc2s1)c1ccccc1	.	.	.	16.4µM*	14.6µM*	.
CCn1c(C(=O)O)c(CC(=O)Nc2ccc(Br)cc2C)c2ccccc21	5.8%	20.0%	?	-15.6%	25.8%	36.9
CCOc1ccccc1-c1noc(CCCC(=O)Nc2cccc(C(F)(F)F)c2)n1	.	.	.	18.4µM*	18.4µM*	.
Cc1ccc(C)c(C(=O)CN2C3=NCCCN3c3ccccc32)c1	?	2.1%	-0.8%	16.4µM*	?	-66.4*
CCCCCCCCN1C(=O)[C@H](CC(=O)NCCCCc2ccccc2)C[C@@]2(C(=O)OCC)CCCC=C12	.	.	.	?	?	-24.7
COCC(=O)N1CCC2(CC1)CN(c1ccccc1)C2	.	.	.	?	-16.7%	.
CN(C)CCCNC(=O)OC1CC2CC1[C@H]1CCCCN1C2=O (some centres not stated)	.	.	.	10.7%	-17.5%	22.1
CC[C@]12c3[nH]c4ccc(Cl)cc4c3CCN1C(=O)[C@@H](CC(=O)NCc1cccc(C(F)(F)F)c1)C[C@@H]2C(=O)N1CCN(C(=O)C2CC2)CC1	?	6.5%	?	?	?	?
Cc1ccc(C)c(OCc2nc3ccc(S(=O)(=O)Nc4c(C)n(C)n(-c5ccccc5)c4=O)cc3[nH]2)c1	1.7%	-4.9%	8.4%	-2.3%	?	-25.1
CCC(=O)N1CCc2cc(S(=O)(=O)NCCC(=O)Nc3ccc(OC)c(Cl)c3)ccc21	.	.	.	?	-77.6%	.
CC(=O)Oc1ccccc1/C=C/c1ccc2ccccc2[n+]1C	?	8.4%	?	20.6µM*	16.4µM*	-57.1*
O=C(Nc1ccc2nc(SCCOc3ccccc3)sc2c1)c1cccs1	.	.	.	?	20.6µM*	.
CC(C)N1CC(C(=O)Nc2cccc([N+](=O)[O-])c2)CC1=O (configuration not stated)	-0.3%	-1.4%	0.3%	-9.4%	-21.7%	0.9
O=C(NCc1nc2ccccc2[nH]1)C1=C[C@@H](c2ccccc2)C[C@@H](OCc2ccc(CO)cc2)O1	24.9%	-1.4%	?	?	?	-7.9
O=C(Nc1ccccc1)Nc1ccc(Oc2cccnc2)nc1	-4.0%	-7.2%	-1.1%	?	16.4µM*	-6.5
